# EWS-Fli inh: EWS/Fli-driven NR0B1 reporter inhibitors, primary screen, A673 cells, NR0B1 luciferase, luminescence, MLPCN library | viability-normalised | inhibition, % at 12.6 µM | actives 0.67% (n = 350,000) | AID 651661, 2012;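 active = mean inhibition of at least 50% after viability correction, with every replicate also passing that limit; inconclusive = mean reaches 50% but only one of two replicates passes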;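 note: firefly luciferase signal divided by Alamar Blue viability fluorescence both relative to DMSO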
# PAX8 reporter: inhibitors of PAX8-driven TPO luciferase reporter, primary screen, RMG-I cells, single concentration; SteadyGlo, 24 h; inhibition, % at 12.6 µM; actives 1.2% (n = 360,000); AID 652154, 2013;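 active = mean replicate inhibition at least 60% with every replicate also reaching 60%; inconclusive = only one of the two criteria is met; inactive = mean below 60% and not all replicates reaching 60%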;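 note: luciferase light reporting Pax8 driven TPO promoter activity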
# SIRT5 inh: SIRT5 desuccinylase inhibitors, primary screen, biochemical, fluorescence imaging, single point, set 5; Purified SirT5, succinyl-peptide AMC, trypsin-coupled fluorescence; inhibition, % at 15 µM; actives 1.1% (n = 330,000); NAD-dependent protein deacylase sirtuin-5, mitochondrial (Homo sapiens), Q9NXA8; AID 652115, 2013; in the data active = inhibition above about 15%; inconclusive = no clear call, values can overlap the other calls
# Target sequence (Q9NXA8 whole entry, looked up): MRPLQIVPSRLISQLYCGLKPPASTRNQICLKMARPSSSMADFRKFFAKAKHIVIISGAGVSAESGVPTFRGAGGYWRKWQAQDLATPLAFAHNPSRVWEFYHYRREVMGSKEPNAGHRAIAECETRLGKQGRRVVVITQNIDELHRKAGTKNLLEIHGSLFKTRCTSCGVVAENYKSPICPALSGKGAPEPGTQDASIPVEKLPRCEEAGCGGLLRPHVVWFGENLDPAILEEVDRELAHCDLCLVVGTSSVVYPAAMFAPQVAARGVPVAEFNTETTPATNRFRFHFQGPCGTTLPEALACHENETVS
# PGC1a acetyl inh: inhibitors of PGC1a acetylation signal, primary screen, cell-based, U2OS, AlphaScreen, inhibitor mode; AlphaScreen anti-acetyl-lysine; with virally co-expressed GCN5 acetyltransferase; inhibition, % at 15.6 µM; actives 0.17% (n = 350,000);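 active = every replicate shows inhibition of at least 40%; inconclusive = mean inhibition at least 40% but some replicate below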
# LGR2 inh: inhibitors of bursicon-induced LGR2 CRE-luciferase signal, primary screen, cell-based, HEK293, CRE-luciferase reporter, bursicon stimulation. Drosophila bursicon receptor LGR2 (rickets). bursicon-stimulated, 4 h. inhibition, % at 9.99 µM. actives 0.35% (n = 380,000);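 active = drop in luminescence signal, shown as inhibition above about 50% in the replicate tests, limit read from the data, passing the limit was not always enough; inconclusive = probably only some replicates passing the limit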;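 note: agonist challenge used bursicon conditioned medium at about half maximal strength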
# rRNA inh HTS: reduced GFP signal of wild-type E. coli, primary screen, bacterial rRNA inhibitor project, GFP/RFP fluorescence, OD600, single point; actives 1.6% (n = 350,000); GFP signal change (wild-type ribosome), % (no concentration beside the values); E. coli WT GFP vs humanized-ribosome RFP mutants, 24 h; stronger effect = lower value; DMSO median 0, no signal -100;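 active = significant combined selectivity score with lowered wild-type GFP, culture density cut under 30%, mutant RFP and density less affected; inactive = any of these conditions unmet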
# Numbers stand for hits; n = inactive; u = inconclusive; x = no result shown. The list is not random: actives were taken first. Their share in the collection is about 3.4%.
SMILES,EWS-Fli inh,PAX8 reporter,SIRT5 inh,PGC1a acetyl inh,LGR2 inh,rRNA inh HTS
COc1ccc(NC(=O)COC(=O)CCCOc2ccc(Cl)cc2Cl)cc1Cl,n,n,n,x,n,-22
S=c1[nH]nc(-c2ccccn2)n1/N=C/c1cccc2ccccc12,n,121.8,n,x,n,n
Cc1ccc(NC(=O)C(=O)Nc2ccccn2)cc1,u,n,n,x,93,n
CCCCc1c(O)nc(SCC(=O)c2ccccc2)n(-c2ccccc2OC)c1=O,n,n,n,n,n,n
C[C@@H]1CN([C@@H](C)CO)C(=O)c2cc(NS(=O)(=O)c3ccc(Cl)cc3)ccc2O[C@@H](C)CCCCO[C@H]1CN(C)S(=O)(=O)c1cccs1,n,n,n,n,n,n
COC(=O)C[C@H]1CC[C@H]2[C@H](COc3ccc(NC(=O)c4cccc(F)c4)cc3C(=O)N2C)O1,n,n,n,n,n,n
Cc1cccc(Nc2nc(N)nc(CCl)n2)c1C,u,125,n,n,x,n
Cc1ccc2c(CC(=O)N3CCN(S(=O)(=O)c4cccs4)CC3)coc2c1,x,x,x,n,x,x
Cc1ccc(-c2cc(C(=O)O)c3ccccc3n2)s1,n,n,n,n,n,n
CCNC(=O)C[C@H]1CC[C@H]2[C@@H](COc3ccc(NC(=O)Nc4ccc(F)cc4)cc3C(=O)N2C)O1,n,n,n,n,n,x
COCC(=O)Nc1ccc2c(c1)OC[C@H](C)N(Cc1cccc(F)c1)C[C@H](C)[C@H](OC)CN(C)C2=O,n,x,n,n,n,n
OC(COc1ccc(Br)cc1)CN1CCC(Cc2ccccc2)CC1 (stereo not given),x,n,30,n,n,n
Cc1ccc(-c2nc(-c3ccccn3)no2)cc1Cl,x,81,x,n,x,x
Cc1cccc(Nc2nc3c(s2)CCCC3)c1,x,n,x,n,n,x
C[C@@H]1CN([C@@H](C)CO)S(=O)(=O)c2ccc(-c3cccc(F)c3)cc2O[C@@H]1CN(C)S(=O)(=O)c1ccc(F)cc1,n,x,17,n,n,n
Cc1ccc(S(=O)(=O)N/N=C2/CCCCC2C2CCCCC2)cc1[N+](=O)[O-] (stereo not given),x,n,x,x,n,x
C[C@@H]1CN([C@@H](C)CO)S(=O)(=O)c2ccc(C#Cc3ccncc3)cc2O[C@@H]1CN(C)C(=O)C1CCCCC1,n,76,n,n,n,n
Cc1ccc(-c2cc(C(=O)N/N=C/c3ccc(F)cc3)n[nH]2)o1,n,n,n,n,n,-24
COCC(=O)N(C)C[C@H]1Oc2cc(C#CCC3CCCC3)ccc2S(=O)(=O)N([C@H](C)CO)C[C@H]1C,n,69,n,n,n,n
C[C@H](CO)N1C[C@H](C)[C@@H](CN(C)Cc2ccccc2)Oc2ccc(N(C)C)cc2C1=O,n,n,21,n,x,n
C/C(=N\NC(=O)c1cc(-c2ccc(Cl)s2)[nH]n1)c1ccncc1,n,n,n,n,n,-21
N#C[C@@H]1[C@@H](c2ccc(-c3ccc(F)cc3)cc2)[C@@H](CO)N1S(=O)(=O)Cc1ccccc1,n,69,n,n,n,n
CCC(=O)Nc1ccc2c(c1)OC[C@@H](C)N(C(=O)Cc1cccnc1)C[C@@H](C)[C@H](OC)CN(C)C2=O,n,n,n,n,n,n
Cc1nc2ccccc2c(=O)n1-c1cccc(NC(=O)c2cccs2)c1,n,n,n,x,n,n
CN(C)CC(=O)N1[C@@H](CO)[C@H](c2ccccc2)C12CN(C(=O)C1CCCC1)C2,x,x,x,x,x,n
SMILES,EWS-Fli inh,PAX8 reporter,SIRT5 inh,PGC1a acetyl inh,LGR2 inh,rRNA inh HTS
Cn1c(=O)c2c(-c3ccccc3)n(-c3cccc(O)c3)cc2n(C)c1=O,n,n,39,n,n,n
C[C@@H]1CN(C)C(=O)c2cccc(N)c2O[C@@H]1CN(C)C(=O)OC(C)(C)C,x,x,x,x,x,n
CCCN(C)C[C@H]1Oc2cc(C#C[C@@H](C)O)ccc2S(=O)(=O)N([C@H](C)CO)C[C@H]1C,n,x,n,n,n,n
COc1ccc2c3c(n(C)c2c1)[C@H](CO)NCC31CN(C(=O)c2ccc(F)cc2)C1,n,x,x,n,n,n
C[C@H]1CN([C@@H](C)CO)C(=O)c2cc(C#CCN(C)C)cnc2O[C@@H]1CN(C)Cc1ccc(F)cc1,n,x,n,n,n,n
CCC(=O)N1CCC2(CC1)CN(CC1CCCCC1)[C@@H](CO)c1c2c2ccc(OC)cc2n1C,n,x,x,n,n,n
CCC(C)Oc1cc(-c2ccnc(Nc3cccc(Cl)c3)n2)ccn1 (stereo not given),n,n,n,x,84,n
CCN(CC)Cc1c(C(=O)N/N=C/c2ccncc2)nnn1-c1nonc1N,n,n,n,n,n,n
CO[C@@H]1CN(C)C(=O)c2cc(NC(=O)NC3CCCCC3)ccc2OC[C@H](C)N(C)C[C@H]1C,n,n,n,n,n,n
CC1(CCc2ccccc2)NC(=O)N(Cc2cc([N+](=O)[O-])cc3c2OCOC3)C1=O (stereo not given),n,n,n,n,n,-24
CC(C)NC(=O)N[C@H]1CC[C@@H](CC(=O)N2CCCCC2)O[C@@H]1CO,n,n,n,n,n,n
Cc1ccc(-c2c[n+](Cc3ccc(Cl)cc3)c3n2CCC3)cc1,n,n,40,x,x,x
CCCC#Cc1ccc2c(c1)O[C@H](CN(C)Cc1ccc3c(c1)OCO3)[C@H](C)CN([C@H](C)CO)S2(=O)=O,n,x,n,n,x,n
CO[C@H]1CN(C)C(=O)c2cc(NS(=O)(=O)c3cccc(F)c3)ccc2OC[C@@H](C)NC[C@H]1C,n,n,x,n,n,n
C[C@@H]1CCCCO[C@@H](CN(C)Cc2ccncc2)[C@H](C)CN([C@@H](C)CO)C(=O)c2cc(NC(=O)Nc3ccc(C(F)(F)F)cc3)ccc2O1,n,93,n,n,n,n
Nc1ccc2nc(-c3ccccc3)sc2c1,x,n,x,n,x,x

# Bioassay records from PubChem BioAssay.
